SNCA expr inh = Primary qHTS assay for inhibitors of alpha-synuclein gene (SNCA) expression | Potency, µM (doses to about 57.2 µM), for the others: at the highest dose activity change, negative = inhibition, hits mostly inhibitors | AID 1671194, 2021 | HEK-293 SNCA-luciferase knock-in, luminescence, 24 h | 140,000 tested, 0.17% active;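 also: potency is read from the fitted curve at half-maximal effect; plate controls were DMSO cells for no effect and cell-free wells for full effect; nearly all actives have a fitted effect of over 45% in size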
NIH3T3 tox = Cytotoxic Profiling in NIH 3T3 Cell Line of Diverse Libraries Using Quantitative High-Throughput Screening | NIH 3T3 viability, CellTiter-Glo ATP luminescence, 48-72 h | Potency, µM (titrated, usually from 96.7 µM), inactives show at the highest dose activity change, negative = cytotoxicity, most hits filed as inhibitors | 94,000 tested, 4.3% active; also: potency is read from the fitted curve at half-maximal effect; nearly all actives have a fitted effect of over 55% in size
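Luminescent ATP readout (CellTiter-Glo, 10 min RT) after 48 or 72 hr compound exposure of NIH 3T3 cells seeded at 400 cells/well in 1536-well format; quantitative HTS.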
Luciferase inh = Firefly luciferase inhibition profiling of diverse chemical library using quantitative high-throughput screening; Potency, µM (highest dose often 115 µM), hits mostly inhibitors; purified P. pyralis luciferase, luminescence, biochemical; Luciferin 4-monooxygenase (Photinus pyralis), P08659; AID 1347043, 2019; 76,000 tested, 2.5% active; also: potency is read from the fitted curve at half-maximal effect; nearly all actives have a fitted effect of over 65% in size
Target sequence (P08659 whole entry, looked up): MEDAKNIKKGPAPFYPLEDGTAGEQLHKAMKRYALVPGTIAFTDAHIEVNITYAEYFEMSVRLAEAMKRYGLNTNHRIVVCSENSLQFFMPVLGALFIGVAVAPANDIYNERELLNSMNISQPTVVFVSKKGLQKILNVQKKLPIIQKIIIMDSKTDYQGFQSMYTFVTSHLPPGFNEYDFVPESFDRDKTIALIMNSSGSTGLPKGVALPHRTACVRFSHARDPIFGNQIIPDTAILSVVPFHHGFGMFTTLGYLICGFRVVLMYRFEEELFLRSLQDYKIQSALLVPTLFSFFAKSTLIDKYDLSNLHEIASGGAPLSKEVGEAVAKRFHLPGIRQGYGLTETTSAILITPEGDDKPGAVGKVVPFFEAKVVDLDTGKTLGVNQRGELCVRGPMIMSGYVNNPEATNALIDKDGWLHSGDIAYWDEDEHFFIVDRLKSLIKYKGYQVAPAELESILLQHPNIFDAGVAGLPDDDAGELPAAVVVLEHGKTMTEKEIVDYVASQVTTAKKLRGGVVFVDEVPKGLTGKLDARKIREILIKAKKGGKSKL
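Purified P. pyralis luciferase (10nM final) in 50mM Tris acetate pH 7.5, 10mM Mg acetate, 0.01% Tween-20, 0.05% BSA with 10uM D-luciferin and 10uM ATP. Compounds titrated qHTS. Luminescence imaged on CCD.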
HEK293 viab = GF-AFC viability counterscreen for inhibitors of alpha-synuclein gene (SNCA) expression | HEK-293-SNCA-luc viability, GF-AFC fluorescence, 24 h | Potency, µM (top dose mostly 57.1 µM), without a hit: at the highest dose activity change, negative = cytotoxicity, hits mostly cytotoxic | 150,000 tested, 0.12% active | AID 1671193, 2021;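 also: potency is read from the fitted curve at half-maximal effect; 0% = DMSO-treated cells and -100% = medium-only wells without cells; nearly all actives have a fitted effect of over 30% in size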
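Cytotoxicity counterscreen: after 24 h compound treatment of genome-edited SNCA-luciferase HEK-293 cells, live-cell protease substrate GF-AFC read by fluorescence after 30 min; activity scaled between DMSO (0%) and medium-only (-100%), curves Hill-fitted.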
IP6K1 inh = Primary qHTS assay for small molecule inhibitors of Inositol hexaphosphate kinase 1 (IP6K1) | 140,000 tested, 0.81% active | IP6K1 kinase, ADP-Glo luminescence, 2 h; stronger effect = lower value | AID 1645851, 2021 | activity change, % (series mostly up to about 58 µM) | Inositol hexakisphosphate kinase 1 (Homo sapiens), Q92551; in the data active = activity change below about -25%
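ADP-Glo luminescence measures ADP made by human IP6K1 during a 2 h RT reaction with ATP/IP6 (mix at 1.3 mM/130 uM); top library doses 57.5 and 19.1 uM final.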
HEK293 tox = Cytotoxic Profiling in HEK 293 Cell Line of Diverse Libraries Using Quantitative High-Throughput Screening | HEK 293 viability, ATP luminescence (CellTiter-Glo), 48-72 h | Potency, µM (titrated, usually from 115 µM), for the others: top-dose activity change, negative = cytotoxicity, hits mostly inhibitors | 94,000 tested, 6.6% active | AID 1345083, 2018; also: potency is read from the fitted curve at half-maximal effect; nearly all actives have a fitted effect of over 60% in size
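Viability of HEK 293 cells, plated at 250 cells/well, was judged by cellular ATP after compound treatment for 48 or 72 hr. Luminescence was imaged 10 min after CellTiter-Glo addition at room temperature.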
Starred values were filed as active, the others as inactive; i = inactive; ? = inconclusive; . = no result shown; [ ] = dose if it differs, or a comment. This is a sample that favours compounds with a hit; in the whole collection about 7.3% have one here. Unless noted, calls follow the shape of the dose curve; as a rule, active = well fitted curve in the direction sought with a large enough effect; inconclusive = small, poorly fitted or top-dose-only effect, or another doubt; inactive = no such curve, though single readings can be large; an effect the other way counts as inactive or inconclusive. Unless noted, % is scaled to controls: 0 for no effect and ±100 for the full control effect.

SMILES	SNCA expr inh	NIH3T3 tox	Luciferase inh	HEK293 viab	IP6K1 inh	HEK293 tox
O=C(Nc1ccc2ncnc(N3CCCCC3)c2c1)c1cc(F)ccc1F	-12%	?	i	-20%	9	?
COc1ccc(C(=O)NC2CCN(C(=O)c3ccc(-c4ccccc4OC)cc3)CC2)cc1	2%	?	.	5%[12.5 µM]	-3	?
CCO[C@H]1CN(C(=O)c2cc(N3CCCCC3)ccc2Cl)C[C@@H]1O	5%	-19%	i	-3%	18	-13%
COc1cccc(S(=O)(=O)N2CCCCCNC(=O)CC2c2ccccc2)c1 (configuration not stated)	-9%	-27%	i	-26%	17	?
Cc1ncoc1C(=O)N1CCc2nnc([C@@H]3C[C@@H](O)CN3C(C)C)n2CC1	7%	-4%	i	-19%	-14	-2%
CN(C)c1ccc(CN2CCNc3cc(Nc4ccccc4)ncc3C2)cc1	8%[87.6 µM]	56µM*	i	?	-6	?
Cc1ccc2nc([C@H]3CCN(C4CCC4)C3)[nH]c2c1	?	?	?	-8%[87.6 µM]	2	?
Cc1ccc(S(=O)(=O)N2CCC(OC3CCN(Cc4ccccc4)CC3)CC2)cc1C	-19%	35µM*	i	-13%	2	?
CC1=C[C@@H](CNCCN(C)C)[C@H](C(C)C)C[C@H]1Cc1nnc(C(C)(C)C)o1	-24%[87.6 µM]	71µM*	i	-12%[87.6 µM]	17	?
O=C(NCc1ccc(F)cc1)C1CCN(C(=O)c2ccc(-c3cccs3)cc2)CC1	.	?	.	.	-9	?
O=C(c1cc2ccccc2[nH]1)N1CCC2(C1)NC(=O)N(Cc1ccc(Cl)cc1)C2=O (configuration not stated)	17%	?	?	-7%	-4	35µM*
COc1ccc(-c2ccc(C(=O)NCc3ccccc3)c(Cl)c2)nn1	.	-20%	.	.	-12	-29%
CCCCOc1ccc(C(=O)N2CCC[C@H]2c2nc(-c3ccc(C)cc3)no2)cc1	1%	35µM*	i	-18%	-2	22µM*
COc1ccc(OCC2(C)COc3ccc(C(=O)NCCc4ccccc4)cc3N2)cc1 (configuration not stated)	-26%[87.6 µM]	?	i	-4%[87.6 µM]	4	?
CC(=O)NC[C@@H]1C=C(C)[C@H](Cc2nc3ccc(C)cc3[nH]2)C[C@H]1C(C)C	-29%[87.6 µM]	71µM*	i	?	-3	?
Cc1noc(C)c1-c1cc2c(cc(C)n2CCN(C)C)c(Nc2ccncn2)n1	-5%[87.6 µM]	25µM*	i	4%[87.6 µM]	-14	100µM*
CC1(C)[C@H]2CC[C@@H](CNC(=O)c3cccc(Br)c3)[C@@H]1C2	-7%[87.6 µM]	?	i	-15%[87.6 µM]	0	100µM*
Cc1ccc(CSc2nc3ccc(NC(=O)COc4ccccc4F)cc3s2)cc1	?	.	.	-1%	3	.
O=C(Nc1cccc(Cl)c1)c1cnc2c(c1)N([S+](=O)([O-])c1cccnc1)CCC2	6%[87.6 µM]	?	i	-17%[87.6 µM]	13	100µM*
Cc1ccc(NC(=O)c2cc(-c3ccc(Cl)cc3Cl)c3nncn3n2)cc1	10%	-19%	.	-10%[12.5 µM]	15	0%
Cc1ccc(C2Cn3nnc(-c4noc(-c5cccc(N(C)C)c5)n4)c3CO2)cc1 (configuration not stated)	6%	-2%	i	-1%	-11	7%
CC1(c2ccccc2)N(Cc2ccccc2F)C(=O)OC12CCN(C(=O)CCc1ccccn1)CC2 (configuration not stated)	6%	?	i	10%	-14	?

Compound activity as filed in PubChem BioAssay.
